# PubChem BioAssay (Tox21)
# Unmarked numbers belong to inactive results. Inconclusive results are not listed. The source made the active and inactive calls. Unless noted, calls follow the shape of the dose curve; as a rule, active = well fitted curve in the direction sought with a large enough effect in the repeat runs; inconclusive = weak or mixed curves; inactive = flat fitted curve, though single readings scatter.
# System: not listed separately
# Test: qHTS assay to test for compound auto fluorescence at 535 nm (green) in HepG2 cell free culture (AID 720686)
# Details: Cell-free medium, green autofluorescence 485/535 nm; series mostly up to 91.3 µM; fluorescence, % of fluorescein control: at the top concentration
# % is scaled to controls: 0 for no effect and ±100 for the full control effect.
row,SMILES,"fluorescence, % of fluorescein control"
1,CCCCCCCCC1CO1 (configuration not stated),-0.0955% [at 95.7 µM]
2,Cc1ccc2ccccc2n1,-0.0384%
3,Cc1ccc(O)c([N+](=O)[O-])c1,0.0043% [at 95.7 µM]
4,CCCCCC(=O)CC,-0.0685% [at 95.7 µM]
5,CN(C)CCC[C@@]1(c2ccc(F)cc2)OCc2cc(C#N)ccc21,-0.0468% [at 46 µM]
6,CC(O)C(CO)C(C)O (configuration not stated),0.0411% [at 95.7 µM]
7,CCOC(=O)CC,0.0072%
8,O=C1CC2(CCCC2)CC(=O)N1CCNCC1COc2ccccc2O1 (configuration not stated),0.0407% [at 46 µM]
9,CC1=C(O)C(=O)CO1,0.148%
10,O=S(=O)(O)c1cc(I)c(O)c2ncccc12,-0.0205% [at 46 µM]
11,Cc1nc2ccc(Cl)cc2[nH]1,0.031%
12,CCCC(=O)CC,-0.126% [at 95.7 µM]

# System: not listed separately
# Test: qHTS assay to test for compound auto fluorescence at 460 nm (blue) in HepG2 cells (AID 720687)
# Details: autofluorescence 405/460 nm, 1 h; series mostly up to 91.3 µM; fluorescence, % of fluorescent control: at the top concentration
# Outline: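 HepG2 cells in MEM with 10% FBS, attached overnight at 37 C, were exposed to compound or DMSO for 1 hr at 37 C, 5% CO2. Blue fluorescence was read at 405/460 nm, with triamterene as reference fluorophore.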
SMILES,"fluorescence, % of fluorescent control",outcome
CC(=O)OCC(=O)[C@@]1(O)CC[C@H]2[C@@H]3CCC4=CC(=O)C=C[C@]4(C)[C@H]3[C@@H](O)C[C@@]21C,-0.0465% [at 46 µM],
CCCCC(CC)CCC(CC(C)C)OS(=O)(=O)O (configuration not stated),,inactive
C=C(C)C(=O)OCCCC,0.0582% [at 95.7 µM],
CC(C)C(C)C,-0.0713%,
CC(=O)Oc1ccc(C(C)=O)cc1,0.0362% [at 95.7 µM],
CC(C)c1cc(C(C)C)cc(C(C)C)c1,0.0027%,
C=CC(=O)OCC[N+](C)(C)C,0.104%,
CC1(C)C(=O)C(C)(C)C1=O,-0.0561%,
CCCCCC(CC)OC(=O)CCCOc1ccc(Cl)cc1Cl (configuration not stated),0.0353%,
C=CCON/C(CCC)=C1\C(=O)CC(C)(C)C(C(=O)OC)=C1O,-0.133%,
CCCCCCC(O)CO (configuration not stated),-0.0224%,
O=C1c2ccccc2C(=O)N1CO,-0.0184% [at 95.7 µM],
CN(C)CCC[C@@]1(c2ccc(F)cc2)OCc2cc(C#N)ccc21,-0.0517% [at 46 µM],
O=C(O)Cc1c(Cl)ccc(Cl)c1Cl,0.0182%,
CC(O)C(CO)C(C)O (configuration not stated),0.0169% [at 95.7 µM],
CCC(=O)OCCOc1ccccc1,0.0029%,
CC[N+](C)(CC)CC,0.0702%,
O=C(OOC(=O)c1ccccc1)c1ccccc1,-0.0182% [at 46 µM],
CCCCC(CC)COC(=O)CC#N (configuration not stated),-0.0832%,
COC(C)(C)CC(C)=O,0.112%,
CC(=O)Nc1ccc(OCCOCCOc2ccc(NC(C)=O)cc2)cc1,-0.244% [at 46 µM],
N#CC1(N)CCCCC1,-0.0999% [at 95.7 µM],

# Target: Glucocorticoid receptor (Homo sapiens) (UniProt P04150)
# Test: qHTS assay to identify small molecule agonists of the glucocorticoid receptor (GR) signaling pathway (AID 720691; active = well fitted activation curve with a large enough effect in the signal ratio in the repeat runs, not every such curve was filed as active; the % refers to the signal ratio)
# Details: GR-bla HeLa, beta-lactamase reporter ratio, 18 h; series mostly up to 62.4 µM; activation: at the top concentration
# Outline: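 Cells: GR-bla HeLa, endogenous GR with stably integrated GRE-beta-lactamase reporter. Treatment 18 h, 37 C, compounds delivered in DMSO. Detection via LiveBLAzer B/G FRET substrate, 2 h RT, fluorescence intensity.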
# Glucocorticoid receptor (Homo sapiens), sequence (P04150 whole entry, looked up): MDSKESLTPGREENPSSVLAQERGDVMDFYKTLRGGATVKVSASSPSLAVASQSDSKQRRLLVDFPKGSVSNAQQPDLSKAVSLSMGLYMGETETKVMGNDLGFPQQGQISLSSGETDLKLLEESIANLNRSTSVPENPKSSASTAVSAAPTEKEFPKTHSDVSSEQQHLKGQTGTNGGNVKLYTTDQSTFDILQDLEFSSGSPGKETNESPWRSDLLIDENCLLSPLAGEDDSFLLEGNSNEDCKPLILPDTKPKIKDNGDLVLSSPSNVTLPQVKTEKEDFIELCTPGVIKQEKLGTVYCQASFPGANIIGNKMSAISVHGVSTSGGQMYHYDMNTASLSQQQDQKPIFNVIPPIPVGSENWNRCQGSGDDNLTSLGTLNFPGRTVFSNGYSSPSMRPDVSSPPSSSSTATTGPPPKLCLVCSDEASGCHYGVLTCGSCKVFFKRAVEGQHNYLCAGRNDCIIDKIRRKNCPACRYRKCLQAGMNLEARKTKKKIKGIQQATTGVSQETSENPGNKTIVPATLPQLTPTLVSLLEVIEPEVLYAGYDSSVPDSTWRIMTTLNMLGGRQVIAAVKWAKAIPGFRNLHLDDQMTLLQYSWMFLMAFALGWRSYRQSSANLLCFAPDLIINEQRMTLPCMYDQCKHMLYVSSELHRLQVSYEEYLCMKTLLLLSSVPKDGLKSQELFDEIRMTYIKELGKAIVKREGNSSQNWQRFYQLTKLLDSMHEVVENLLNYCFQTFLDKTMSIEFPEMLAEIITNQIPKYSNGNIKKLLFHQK
row,SMILES,activation
1,CC(C)C(C)C,1.68%
2,CCCCCCCCC1CO1 (configuration not stated),-0.311% [at 79.2 µM]
3,CC(C)c1cc(C(C)C)cc(C(C)C)c1,-0.565%
4,CCCCCC(CC)OC(=O)CCCOc1ccc(Cl)cc1Cl (configuration not stated),-2.53%
5,Cc1ccc2ccccc2n1,1.08%
6,C=CCON/C(CCC)=C1\C(=O)CC(C)(C)C(C(=O)OC)=C1O,-2.27%
7,CCCCCCC(O)CO (configuration not stated),-0.141%
8,O=C1c2ccccc2C(=O)N1CO,0.199% [at 79.2 µM]
9,CN(C)CCC[C@@]1(c2ccc(F)cc2)OCc2cc(C#N)ccc21,-0.608%
10,CC(C)C[P+](C)(CC(C)C)CC(C)C,1.41% [at 79.2 µM]
11,C=COCCCCO,7.56%
12,CC(O)C(CO)C(C)O (configuration not stated),0.105% [at 79.2 µM]
13,CC[N+](C)(CC)CC,0.547%
14,O=C(OOC(=O)c1ccccc1)c1ccccc1,-1.05%
15,Cc1nc2ccc(Cl)cc2[nH]1,-5.23%
16,COC(C)(C)CC(C)=O,1.06%
17,CC(=O)Nc1ccc(OCCOCCOc2ccc(NC(C)=O)cc2)cc1,0.373%
18,N#CC1(N)CCCCC1,0.503% [at 79.2 µM]
